# A selection: hits, their analogues and other compounds. The true share with any hit is near 1.7%.
# SARS 3CLpro inh-1 – SARS-CoV 3CLpro protease inhibition. P0C6X7. recombinant SARS-CoV 3CLpro, quenched FRET peptide cleavage. inhibition, % at 6 µM. 290,000 tested, 0.14% active; in the data active = inhibition above about 12%
# RecA splice inh – inhibitors of M. tuberculosis RecA intein splicing | P9WHJ3 | cell-free RecA intein splicing, fluorescence | inhibition, % (no concentration beside the values) | 290,000 tested, 0.75% active | AID 2221; in the data active = inhibition above about 30%;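 also: 0% = vehicle wells and 100% = reference inhibitor control wells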
# SSB-PriA inh – K. pneumoniae PriA-SSBct interaction inhibition; AlphaScreen SSBct-PriA binding, biotinylated peptide; inhibition, % at 33 µM; 430,000 tested, 0.6% active; in the data active = inhibition mostly above about 37%, no sharp cut-off; inactive = mostly below about 20%;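 also: plate controls were negative control peptide for no effect and reference peptide for full effect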
# CCHFV vOTU inh – CCHFV vOTU protease inhibition. Pep-AMC fluorescence. 370,000 tested, 0.55% active. inhibition, % at 11.5 µM. AID 651958; in the data active = inhibition above about 30%; also: 0% = vehicle wells with enzyme and 100% = no enzyme wells
# DUSP3 inh – blocks human VHR1 dual specificity phosphatase. P51452. recombinant VHR phosphatase, pNPP absorbance. inhibition, % at 13.3 µM. 290,000 tested, 0.52% active. AID 1654; in the data active = inhibition above about 50%
# Target sequence (P51452 whole entry, looked up): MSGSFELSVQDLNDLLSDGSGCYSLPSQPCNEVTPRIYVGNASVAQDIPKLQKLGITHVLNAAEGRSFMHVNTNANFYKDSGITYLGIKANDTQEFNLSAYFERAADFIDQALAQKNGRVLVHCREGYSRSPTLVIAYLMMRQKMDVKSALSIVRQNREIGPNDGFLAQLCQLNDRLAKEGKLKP
# SARS 3CLpro inh-2 – confirmation of SARS coronavirus 3C-like protease inhibitors; 380 tested, 36% active; shares compounds with SARS 3CLpro inh-1; QFRET protease activity assay, 3CLpro; inhibition, % at 6 µM; in the data active = inhibition above about 13%
# Numbers without * were called inactive; · = not tested or not shown.
SMILES,SARS 3CLpro inh-1,RecA splice inh,SSB-PriA inh,CCHFV vOTU inh,DUSP3 inh,SARS 3CLpro inh-2
O=S(=O)(c1cccc(NC(=S)N2CCN(c3ccccc3)CC2)c1)C(F)F,13*,-1,9,-2,-6,3
COc1ccc(Cn2ccnc2SCC(=O)Nc2cccc(NC(C)=O)c2)cc1,3,-1,5,-5,22,·
CCOc1cccc(C2c3c(oc4cc(C)c(C)cc4c3=O)C(=O)N2CCCN(C)C)c1 (stereo not drawn),1,·,·,·,50*,·
CCOc1ccc(S(=O)(=O)NCc2ccsc2)cc1F,·,·,-6,·,·,·
Cn1ncc(Cl)c1C(=O)Nc1ccc2c(c1)OCO2,13*,2,-17,-16,14,0
Cc1cccc(C(=O)Nc2ccc(C(=O)N3CCCCC3C)cc2)c1 (stereo not drawn),6,2,-3,2,57*,·
S=C(c1ccc(-c2ccccc2Cl)o1)N1CCCCC1,27*,2,21,3,-5,-7
O=C(Nc1ccc(OCC(F)(F)C(F)F)c(C(F)(F)F)c1)c1ccccc1O,13*,6,-25,19,6,15*
CNc1ccc(Br)cc(C(=O)/C=C/c2cc(OC)ccc2OC)c1=O,0,-2,8,-1,0,·
COC(=O)c1ccc(CN2CCC(COCc3ccc(F)cc3)CC2)cc1,·,·,-6,·,·,·
Cc1cc(C)c(C)c(S(=O)(=O)N2CCN(C(=O)c3cc(=O)[nH]c4ccccc34)CC2)c1C,55*,8,11,-19,22,53*
O=C(COc1ccc(S(=O)(=O)N2CCCCC2)cc1)Nc1ccccc1F,12*,0,5,17,24,-6
Cn1c(=O)c2c(ncn2CC(=O)N2CCC(c3nnc(-c4ccc(F)cc4)o3)CC2)n(C)c1=O,·,·,-5,·,·,·
O=c1[nH]c(C2CCN(S(=O)(=O)c3ccccc3F)CC2)nc2c1nnn2Cc1ccc(OC(F)(F)F)cc1,13*,2,6,15,-3,7
O=C1NC(=S)N(S(=O)(=O)c2c(Cl)cccc2Cl)C1Cc1ccccc1 (stereo not drawn),·,·,86*,·,·,·
COc1ccc(OC)c(-c2cc(C(=O)Nc3c(C)nn(Cc4ccccc4)c3C)no2)c1,2,1,-6,7,4,·
O=C(Nc1ccc(F)cc1)Nc1csc2ccccc12,1,-6,0,-2,18,·
CCOC(=O)c1c(N)sc(C(O)(C(F)(F)F)C(F)(F)F)c1-c1ccccc1,12*,3,5,-7,12,10
O=[N+]([O-])c1ccc(N2CCOCC2)c2ncccc12,·,·,57,·,·,·
COc1cc(/C=C(\C#N)C(=O)NC2CCCCC2C)ccc1OS(=O)(=O)c1ccc(C)cc1 (stereo not drawn),6,56*,-4,5,23,·
COc1cc(/C=N/NC(=O)c2ccc3c(c2)OCO3)ccc1O,1,-2,·,17,66,·
COc1ccc(C(=O)n2c(SC)nc3cc4c(cc32)OCCO4)cc1,12*,·,-14,9,28,92*
COc1ccc(C(=O)NCC(c2ccc3c(c2)CCCN3C)N2CCOCC2)c(OC)c1 (stereo not drawn),·,·,4,·,·,·
COc1ccc(N2CCN(C(=O)c3cc(=O)[nH]c4ccccc34)CC2)cc1,27*,-3,-2,-2,37,27*
Cc1noc(C)c1CC(=O)NCC(C)(O)c1cc2ccccc2s1 (stereo not drawn),·,·,-9,·,·,·
SMILES,SARS 3CLpro inh-1,RecA splice inh,SSB-PriA inh,CCHFV vOTU inh,DUSP3 inh,SARS 3CLpro inh-2
Clc1ccc2nnnc(-c3ccccc3)c2c1,1,56*,14,5,-2,·
CCc1ccc([C@@H]2CC=C(C(=O)O)[C@H](c3ccccc3)N2S(=O)(=O)c2ccc(C)cc2)cc1,·,·,3,21,·,·
C=CCc1c(C)nc2c(C)cccc2c1SC(=N)N,16*,3,-11,-10,32,1
CCCN1CCCc2cc(CCNC(=O)C(C)C)ccc21,·,·,59,·,·,·
Cc1cccc(NS(=O)(=O)c2cccc3nsnc23)c1,-1,1,0,11,20,·
O=S(=O)(Nc1cc(F)ccc1F)c1cccc2nonc12,13*,-1,-12,-1,28,-6
CCCc1nnc(NC(=O)CCC(=O)N2CCN(Cc3ccc(C)cc3C)CC2)s1,7,-1,-14,17,-2,·
CCOc1ccccc1[C@@H]1CC(c2ccc(NS(=O)(=O)CC)cc2)=NN1C(=O)c1ccco1,·,·,-4,·,·,·
O=C(NC1CCSC1=O)C1CCN(c2ccc(-n3cncn3)nn2)CC1 (stereo not drawn),·,·,13,·,·,·
CC(C)NC(=O)CN1CCN(c2ncccn2)CC1,12*,-1,-15,4,-14,1
CCc1cccc2sc(NC(=O)c3ccc(Cl)s3)nc12,·,·,-13,·,·,·
CC(O)=Cc1nc(=O)c2c(C)cc(C)nc2n1-c1ccccc1,·,·,9,·,·,·
Cc1ccccc1-n1c(CC2CCN(C(=O)Cc3ccc4c(c3)OCO4)CC2)n[nH]c1=O,·,·,-8,·,·,·
CNc1ccc(Br)cc(C(=O)/C=C/c2ccc3c(c2)OCO3)c1=O,13*,-3,6,9,33,2
NNC(=O)CN1C(c2ccccc2)=Nc2ccc(Br)cc2C1c1ccccc1 (stereo not drawn),13*,0,0,3,24,-3
CCC(CC)C1=NN2C(=N)/C(=C/c3ccc(OC(=O)c4ccco4)cc3)C(=O)N=C2S1,6,8,10,8,9,·
C/C(=N\NC(=O)c1ccc(Cl)c(Cl)c1)c1cccc(NC(=O)C(C)C)c1,23*,-1,·,11,18,-1
c1ccc(-c2nc(-c3ccccn3)no2)cc1,-5,3,3,-10,13,·
CC1=Nc2ccc(Br)cc2C(c2ccccc2)N1CC(=O)NN (stereo not drawn),13*,5,-13,-6,30,2
O=C1NC(=O)N(c2ccccc2F)C(=O)/C1=C/c1cn(CC(=O)N2CCOCC2)c2ccccc12,18*,1,-4,14,8,18*
CCCc1c(C(=O)N/N=C/c2c(OC)ccc3ccccc23)nnn1-c1nonc1N,14*,-7,·,-2,1,0
O=C1NC2=C(CCc3ccccc32)C(c2ccccc2)N1 (stereo not drawn),0,47*,2,-18,-6,·
N#CC1=C(SCC(N)=O)NC(=O)C(C#N)C1c1ccccc1Cl (stereo not drawn),·,·,-1,·,·,·
O=C(c1cc(=O)[nH]c2ccccc12)N1CCN(c2cccc(C(F)(F)F)c2)CC1,46*,3,0,-3,5,44*
O=C(NCCN1CCN(c2ccccc2)CC1)C(=O)NCc1ccc(F)cc1,·,·,-5,·,·,·
O=C1c2[nH]nc(-c3ccccc3O)c2C(c2ccc(F)cc2)N1Cc1ccco1 (stereo not drawn),2,20,20,17,26,·
CC(C)(C)OC(=O)CNC(=O)c1[nH]cnc1C(=O)NC(c1ccccc1)c1ccccc1,13*,9,7,12,20,4
Cc1cccc(NS(=O)(=O)c2nnc(NC(=O)c3cccc(C)c3)s2)c1,12*,3,-18,14,17,6

# Source: PubChem (several laboratories)
